Compound activity from PubChem BioAssay.
BAZ2B block – blocks human BAZ2B. Q9UIF8. AlphaScreen BAZ2B-H3K14Ac peptide displacement. Potency, µM (series often up to 114 µM), inactives show at the highest dose activity change, negative = inhibition, usual class: inhibitors. actives 4.4% (n = 360,000). AID 504333; further: potency means the concentration at half of the fitted maximal effect; on the % scale 0 is the no-effect control and ±100 the full control effect; nearly all actives have a fitted effect of over 60% in size
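In this displacement format the biotinylated H3(5-23) peptide acetylated at Lys14 serves as ligand at 50 nM, with BAZ2B at 50 nM in PBS pH 7.4 containing 0.01% Tween-20. Donor and acceptor beads are 10 ug/mL final.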
PLK1 PBD inh – PLK1 (human) polo-box domain binding inhibition; Potency, µM, inactives show max response, negative = inhibition, most hits filed as inhibitors; AID 720504; actives 2.8% (n = 360,000); P53350; Plk1 PBD binding of FITC phosphopeptide, fluorescence polarization; further: potency means the concentration at half of the fitted maximal effect; series mostly up to about 57 µM; on the % scale 0 is the no-effect control and ±100 the full control effect; nearly all actives have a fitted effect of over 65% in size
JMJD2A Tudor inh – inhibitors of human JMJD2A Tudor domain. O75164. AlphaScreen JMJD2A-Tudor / H3K4me3 peptide binding. Potency, µM (top dose mostly 114 µM), for the others: at the highest dose activity change, negative = inhibition, most hits filed as inhibitors. actives 4.4% (n = 390,000); further: potency means the concentration at half of the fitted maximal effect; on the % scale 0 is the no-effect control and ±100 the full control effect; nearly all actives have a fitted effect of over 50% in size
HP1b binding inh – blocks HP1-beta chromodomain binding to methylated histone tails; P83916; AlphaScreen HP1-beta / biotin-H3K9me3 peptide binding; Potency, µM (titrated, usually from 114 µM), for inactives: top-dose activity change, negative = inhibition, actives largely listed as inhibitors; actives 0.56% (n = 390,000); AID 540317; further: potency means the concentration at half of the fitted maximal effect; nearly all actives have a fitted effect of over 70% in size
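HP1-beta protein (50 nM final) preincubated 30 min at room temperature with biotinylated H3(1-18)K9me3 peptide (50 nM) in PBS pH 7.4, 0.01% Tween-20, then compound added for 30 min. AlphaScreen streptavidin donor/nickel chelate acceptor beads (10 ug/mL final), 30 min dark, luminescence read.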
G9a inh – inhibitors of human histone lysine methyltransferase G9a; G9a H3K9 monomethylation, AlphaScreen, 2 h; Potency, µM (series often up to 102 µM), inactives show at the highest dose activity, negative = inhibition, actives largely listed as inhibitors; actives 8.8% (n = 350,000); AID 504332; further: potency means the concentration at half of the fitted maximal effect; on the % scale 0 is the no-effect control and ±100 the full control effect; nearly all actives have a fitted effect of over 75% in size
Target sequence (Q96KQ7 913-1193 limits assumed): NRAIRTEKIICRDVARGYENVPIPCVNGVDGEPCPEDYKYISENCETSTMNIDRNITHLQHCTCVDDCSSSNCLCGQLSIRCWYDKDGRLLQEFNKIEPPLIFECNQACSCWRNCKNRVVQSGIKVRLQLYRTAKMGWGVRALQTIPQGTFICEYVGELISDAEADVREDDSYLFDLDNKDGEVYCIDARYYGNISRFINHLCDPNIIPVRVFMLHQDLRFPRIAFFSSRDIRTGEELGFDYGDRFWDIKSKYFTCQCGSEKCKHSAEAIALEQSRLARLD
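Compounds were preincubated with 20 nM G9a for 15 min, after which biotinylated H3K9 peptide (500 nM) and SAM (20 uM) started a 2 h room-temperature reaction. Monomethylated product was quantified by antibody-based AlphaScreen chemiluminescence.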
PI5P4Ka inh – PI5P4K alpha (human) kinase inhibition; P48426; PI5P4Kalpha enzyme, ADP-Glo luminescence, 60 min; hits give low values; max response, %; actives 1.2% (n = 330,000); AID 652105; active means max response of -50% or lower; inconclusive means between -30% and -50%; inactive means -30% or higher; further: value at the top dose of about 77 µM; on the % scale 0 is the no-effect control and ±100 the full control effect
Target sequence (P48426 whole entry, looked up): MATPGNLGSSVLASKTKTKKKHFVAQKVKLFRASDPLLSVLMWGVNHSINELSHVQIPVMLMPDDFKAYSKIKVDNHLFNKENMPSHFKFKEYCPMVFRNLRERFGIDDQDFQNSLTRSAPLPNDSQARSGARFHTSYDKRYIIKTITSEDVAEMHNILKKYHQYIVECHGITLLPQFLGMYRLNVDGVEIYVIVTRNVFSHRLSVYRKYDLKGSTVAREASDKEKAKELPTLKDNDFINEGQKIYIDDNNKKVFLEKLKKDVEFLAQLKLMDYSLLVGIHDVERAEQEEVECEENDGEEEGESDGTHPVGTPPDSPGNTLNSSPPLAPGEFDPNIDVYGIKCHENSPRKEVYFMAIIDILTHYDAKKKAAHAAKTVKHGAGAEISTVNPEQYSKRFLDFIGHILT
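PI5P4Kalpha ADP-Glo assay; 5 microM ATP final; 60 min RT reaction; HEPES pH 7.4/EGTA/CHAPS, 5% DMSO; controls lacking substrate or enzyme; luminescent end-point.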
Numbers without * were called inactive; ? = inconclusive; . = no result given; [ ] = another dose, or the depositor's remark. The list is not random: actives were taken first. Their share in the collection is about 12%. Unless noted, the call rests on the fitted dose curve; in most records, active means well fitted curve in the direction sought with a large enough effect; inconclusive means small, poorly fitted or top-dose-only effect, or another doubt; inactive means no such curve, though single readings can be large; an effect the other way counts as inactive or inconclusive.

SMILES	BAZ2B block	PLK1 PBD inh	JMJD2A Tudor inh	HP1b binding inh	G9a inh	PI5P4Ka inh
O=C1/C(=C/c2cccnc2)SC(=S)N1Nc1ccccc1	?	-5.9%	-7.5%	18.6%	39.8µM*	0.1
CCN(CC)S(=O)(=O)c1ccc(/C(O)=C(\C#N)c2nc3ccccc3n2C)cc1	0.2%	-10.4%	-12.0%	18.9%	40.5%[59 µM]	.
CCOc1ccc(-c2cc(C(=O)NCc3ccc(OC)cc3)c3c(-c4ccc(F)cc4)[nH]nc3n2)cc1	1.0%	.	-8.3%	4.2%	-6.1%[59 µM]	.
CC(=O)c1ccccc1OCCCN1CCCCC1	50.1µM*	-9.1%	3.16µM*	?	11.2µM*	1.8
Cc1cn([C@H]2C[C@H](O)[C@@H](CCC(=O)NCc3ccco3)O2)c(=O)[nH]c1=O	.	-12.3%	-15.8%	4.5%	.	6.2
Cc1ccc2oc(=O)c3cc(C(=O)Nc4cccc(C#N)c4)sc3c2c1	-30.0%	.	2.7%	43.7%	-0.2%[59 µM]	.
CC(C)Oc1ccc(C(CCN)C2CCCCC2)cc1 (configuration not stated)	50.1µM*	-4.2%	22.4µM*	79.4µM*	15.8µM*	14.9
CCOC(=O)c1ccccc1NC(=O)Nc1cc2c(cc1N1CCCC1)n(C)c(=O)n2C	50.1µM*	.	?	15.0%	?	.
CCC(C)NC(=O)C1CCC(CNS(=O)(=O)c2ccc3c(c2)N(C(C)=O)CCO3)CC1 (configuration not stated)	-11.3%	26.7µM*	?	-0.9%	83.2%	-12.3
CC(C)CC(=O)N1CCN(C(=O)c2ccco2)CC1	6.7%	-4.8%	-1.7%	35.8%	-11.2%	-4.6
[O-]/[N+](=N\Nc1ccc(Cl)cc1)c1ccccc1	.	?	-27.6%	?	.	3.1
CCOc1ccc(CNC(=O)CCn2nc(C)c3c(C)n(-c4ccccc4)nc3c2=O)cc1	20.7%	.	-14.5%	71.8%	13.0%[59 µM]	.
Cc1cc(C)cc(NC2=C(N)C(=O)c3ccccc3C2=O)c1	?	-1.6%	?	-19.1%	1.58µM*	6.0
Cc1c(NC(=O)c2cc([N+](=O)[O-])ccc2N2CCOCC2)cccc1-c1nc2ccccc2o1	-25.4%	.	-24.3%	-0.2%	0.2%[59 µM]	.
O=C1NC[C@@H](CCCCN2CCN(Cc3ccccc3)C(=O)C2=O)N(CC2CCCCC2)C1=O	.	-11.8%	.	.	.	-0.6
Cc1ccc(NC(=O)c2c(C)oc3ccc(O)c(CN(C)Cc4ccccc4)c23)c(C)c1	-38.2%	.	-18.8%	-6.5%	-34.5%[59 µM]	.
Oc1c(C=C2N=c3ccccc3=N2)sc(=S)n1-c1ccc(F)cc1	-6.1%	?	-25.7%	9.1%	?	12.6
CC(=O)N1CCC2(CC1)C/C(=N\NC(=S)Nc1ccc(C)cc1)c1cc(O)ccc1O2	?	-19.1%	?	-22.9%	39.8µM*	-4.7
CSc1ncccc1C(=O)Nc1ccc(S(=O)(=O)NC2=NCCCCC2)cc1	-17.3%	4.1%	-6.4%	46.6%	-7.5%	4.4
N#C/C(=C\c1c(Oc2ccc(F)cc2)nc2ccccn2c1=O)c1nc2ccccc2s1	-4.0%	.	-16.5%	40.0%	2.24µM*	.
O=C(c1cc2c(s1)CCCC2)N1CCN(C(=O)C2CCCO2)CC1 (configuration not stated)	5.9%	-8.7%	-5.3%	9.7%	15.8µM*	.
O=C(O)c1ccc(C2CCCCC2)cn1	3.98µM*	-1.8%	1.58µM*	36.0%	?	10.0
CCCS(=O)(=O)c1nc(S(=O)(=O)c2ccc(C)cc2)c(N2CCC(C(N)=O)CC2)s1	-9.6%	2.3%	-5.5%	27.0%	0.4%	3.5
CNC(=S)NNC(=O)c1cccc(C(F)(F)F)c1	-2.2%	-11.7%	-14.1%	4.2%	42.4%[59 µM]	.
N#Cc1c(Cl)nc(SCc2ccccc2)nc1-c1ccccc1	79.4µM*	.	.	.	.	.
SMILES	BAZ2B block	PLK1 PBD inh	JMJD2A Tudor inh	HP1b binding inh	G9a inh	PI5P4Ka inh
CN(C)C(=O)N1CCN(C(=O)c2ccco2)CC1	-5.0%	-5.2%	-9.9%	47.6%	-7.7%[59 µM]	-1.7
COC(=O)c1oc2ccc(Br)cc2c1-n1cccc1	-1.3%	-4.1%	-28.8%	20.8%	16.1%[59 µM]	12.1
O=C(NCc1cccs1)C(Cc1ccccc1)n1cccc1 (configuration not stated)	-37.1%	-18.3%	-25.4%	9.3%	44.7µM*	0.6
Cc1n[nH]c(=O)c2c(NC(=O)COC(=O)c3cccc(OC(F)F)c3)oc(C)c12	15.3%	-24.3%	-9.7%	44.4%	10µM*	-1.0
O=C(CCN1C(=O)/C(=C/c2cccs2)SC1=S)Nc1ccc(C(=O)O)cc1	56.2µM*	-11.0%	?	-1.2%	?	-3.3
CN(C)S(=O)(=O)N1CCC(Oc2ccc(C(=O)N3CCCCCC3)cc2)CC1	.	-8.6%	.	.	.	-2.2
CCOc1cc(N2CCOCC2)c(OCC)cc1NC(=O)c1cccc(N(C)C)c1	39.8µM*	4.4%	?	?	44.7µM*	7.6
Cc1cccc(NC(=O)CSc2nc(=O)n3ccccc3n2)c1C	9.1%	-4.3%	-11.3%	4.5%	9.4%	0.5
Cc1ccc(S(=O)(=O)N2CCCc3cc(NC(=O)c4cccc(Cl)c4)ccc32)cc1	-16.5%	.	-17.2%	15.3%	9.1%[59 µM]	.
COc1cc(/C=C/c2nc(C#N)c(N3CCCCCC3)o2)cc(OC)c1OC	?	.	-11.3%	6.1%	?	.
CC(=O)NCCNC(=O)CCCc1nnc2n(C)c(=O)c3sccc3n12	-1.3%	.	-13.7%	11.7%	0.8%[59 µM]	.
Nc1nc(SCC(=O)C23CC4CC(CC(C4)C2)C3)n[nH]1	0.5%	?	-17.3%	30.5%	35.5µM*	-14.2
COCCCN1CN(S(=O)(=O)c2ccc(Cl)cc2)c2nc3ccccc3nc21	-28.9%	-9.1%	-31.1%	8.9%	28.2µM*	-7.1
Cc1ccccc1NC(=O)COc1coc(CN2CCCc3ccccc32)cc1=O	50.1µM*	-3.9%	?	6.1%	50.1µM*	-8.3
COC(=O)[C@@]1(Cc2ccc(F)cc2)[C@H]2c3cc(C(=O)N(C)C)n(CCc4ccccn4)c3C[C@H]2CN1C(=O)c1ccccc1	?	2.0%	-13.7%	21.4%	?	-1.7
Cc1cccc(N=C2NC(=O)S/C2=C\c2ccco2)c1	?	-18.1%	39.8µM*	-21.5%	22.4µM*	?
CN(C)N1C(N)=C(C#N)C(c2cccc([N+](=O)[O-])c2)C2=C1CC(C)(C)CC2=O (configuration not stated)	0.0%	5.5%	-2.0%	27.2%	20.8%	-3.6
Cc1ccc(S(=O)(=O)N2CCCc3cc(NC(=O)c4c(F)cccc4F)ccc32)cc1	?	26.7µM*	?	7.2%	5.4%[0.501 µM]	-0.5
Cc1ccc(CO/N=C\Cc2snc(Sc3ncc(C(F)(F)F)cc3Cl)c2C#N)cc1	35.5µM*	-3.3%	?	?	11.2µM*	-29.0
Cc1cccc(N2CCN(C(=O)C3CCN(c4nnc(-n5cccc5)s4)CC3)CC2C)c1 (configuration not stated)	?	-12.6%	?	-3.7%	50.1µM*	0.8
c1csc(C2Nc3cccc4cccc(c34)N2)c1	?	29.9µM*	-29.8%	?	?	-17.6
NC(=O)CC(NC(=O)c1ccccc1)c1ccc(NCCN2CCOCC2)c([N+](=O)[O-])c1 (configuration not stated)	-28.1%	-13.3%	-15.9%	24.5%	70.8µM*	6.4
OCc1c[nH]c(=S)n1CCOc1cccc(C(F)(F)F)c1	-25.2%	-22.6%	22.4µM*	15.5%	?	1.3
COc1ccc(CNC(=O)CCCN2C(=O)COc3ccc(C)cc32)cc1	27.0%	.	-14.2%	66.4%	47.7%[59 µM]	.
